From ChEMBL document CHEMBL4513216, “Probing the Open Global Health Chemical Diversity Library for Multistage-Active Starting Points for Next-Generation Antimalarials” (ACS Infect Dis, 2020)
The whole screen tested about 68,000 compounds, of which about 2,700 (4%) showed an effect of 50% or more. The list comes from a sample in which strong results are over-represented; it also holds similar structures and randomly drawn compounds.

Each compound was assayed on Plasmodium berghei (assay: Screen against P. berghei liver stage (PbLuc), transformed with Luciferase, at 2uM). Details: tested at 2 uM.
Assay type: functional, HepG2
Work on `CC(NCc1ccnc(OC2CCC2)c1)c1cnn(C)c1` (stereo not given) yielded an INHIBITION of 18.98%.
In the case of `O=C(Nc1ccc2c(ccn2CCN2CCOCC2)c1)c1ccccn1`, the INHIBITION is reported as 13.72%.
With `Cc1cc(C(=O)N2CCC3(CC(=O)NC3=O)C2)c(-c2ccccc2)o1` (stereo not given) the INHIBITION was 15.87%.
For `Cc1ccc(C(=O)N2C[C@H]3CCC[C@@]3(COCc3cccnc3)C2)s1`, the INHIBITION was -5.01%.
Compound `[O-][S+](CCN1CCc2[nH]nc(C(F)(F)F)c2C1)c1ccccc1` (stereo not given) has an INHIBITION of -62.71%.
`CCNC(c1ccc(Cl)cc1)c1cccnc1` (stereo not given) showed an INHIBITION of 8.37%.
Work on `CCN(CC)Cc1ccccc1NCc1c(C)noc1C` yielded an INHIBITION of 71.91%.
With `Cc1cc2c(cc1Cl)C=CC1(CCN(C(=O)N3CCOCC3)CC1)O2` the INHIBITION was 57.47%.
`NC(=O)NC(=O)C(c1ccccc1)N1CCN(Cc2ccsc2)CC1` (stereo not given) gave an INHIBITION of 50.3%.
`Cc1nc(CCNC(=O)NC2CCCc3c2cnn3CCO)cs1` (stereo not given) showed an INHIBITION of -47.76%.
In the case of `N[C@H]1CN(C(=O)c2ccccc2OCc2ccccc2)C[C@@H]1C1CC1`, the INHIBITION is reported as 13.86%.
In the case of `Cc1nnc(SCC(=O)c2cc3c(cc2Cl)NC(=O)C3)o1`, the INHIBITION is reported as 54.73%.
`Cc1noc(C)c1CNCC1COCc2c(-c3ccsc3)nnn2C1` (stereo not given) showed an INHIBITION of 7.68%.
In the case of `CNC(=O)CCN(C)c1nc(-c2ccncc2)nc2c1CCNC2`, the INHIBITION is reported as 24.54%.
`c1ncn(CC2CN(CCCOc3ccc4c(c3)OCO4)CCO2)n1` (stereo not given) was tested, and the INHIBITION was 53.98%.
For `O=C(c1ccc2nccnc2c1)N1CCN(CCO)[C@@H]2CS(=O)(=O)C[C@@H]21`, the INHIBITION was 14.82%.
For `CCOCC(O)CN1CCN(C(=O)CC(C)C)CC1` (stereo not given), the INHIBITION was -38.96%.
Compound `O=C(NC1CCCC1)c1ccc(C2CCCNC2)nc1` (stereo not given) has an INHIBITION of 12%.
Compound `O=S(=O)(C1CC1)N1C[C@H](Oc2ccccn2)[C@H]2OCCC[C@H]21` has an INHIBITION of 17.77%.
Compound `O=C(Cc1ccco1)N1C[C@H]2CCC[C@@]2(COc2cccnc2)C1` has an INHIBITION of -75.76%.
`CSCCC(NC(N)=O)C(=O)NCc1c(C)nn(-c2ccccc2)c1C` (stereo not given) was tested, and the INHIBITION was -58.01%.
Compound `Cc1nn(C)c(C)c1CC(=O)N1CCC(N(C)c2cccnn2)CC1` has an INHIBITION of -48.87%.
`CCS(=O)(=O)N1CC(=O)N(CCCc2ccccc2)CC(O)C1` (stereo not given) gave an INHIBITION of 12.44%.
`CN1CCN(c2ncc3c(=O)n(Cc4ccco4)ccc3n2)CC1` was tested, and the INHIBITION was 59.01%.
With `O=C(O)C1(n2ccc(-c3ccco3)n2)CCN(Cc2cccnc2)CC1` the INHIBITION was -30.35%.
For `Cc1nc2ncc3c(=O)n(C)ccc3n2n1`, the INHIBITION was -42.16%.
Compound `CC(=O)Nc1nc(C(=O)N2CCCC(n3ccnc3)C2)cs1` (stereo not given) has an INHIBITION of 18.46%.
`CCc1ncncc1C(=O)N1CCCC(n2nc(C)nc2C)C1` (stereo not given) gave an INHIBITION of -26.85%.
Work on `COCCS(=O)(=O)NC(C)c1ccc(-n2nc(C)cc2C)cc1` (stereo not given) yielded an INHIBITION of -25.82%.
Work on `COC[C@]1(O)CCN(Cc2cnc(N3CCOCC3)nc2)CC1(C)C` yielded an INHIBITION of 52.31%.
